Records with an inconclusive call do not appear. Calls of active or inactive are those of the source. How the source made its calls: active means hit-call score of the fitted dose curve at least 0.9, where 1 is the maximum; inconclusive means response in the unintended direction; inactive means score below 0.9.
Columns and labels:
[1] = TOX21_p53_BLA_p2_viability: Viability Assessment in the Tox21 HCT-116 p53 Agonism Beta-lactamase Assay, Phase 2 (AID 2283591);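 further: compound exposure lasted 16 h at 37 °C; actives lower the ATP signal meaning cytotoxicity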
Procedure, shortened: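 HCT116 p53-bla cells, 4000/well, dosed after 5 h plating (217-fold dilution of DMSO stocks) and incubated 16 h at 37C. Viability taken as cellular ATP by CellTiter-Glo luminescence after 30 min RT; signal loss marks cytotoxicity.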

[2] = molecular target: Cellular tumor antigen p53 (Homo sapiens) (UniProt P04637); assay: TOX21_p53_BLA_p3_ratio: Tox21 HCT-116 p53 Agonism Beta-lactamase Assay, Ratio, Phase 3 (AID 2283596)
Cellular tumor antigen p53 (Homo sapiens), sequence (P04637 whole entry, looked up): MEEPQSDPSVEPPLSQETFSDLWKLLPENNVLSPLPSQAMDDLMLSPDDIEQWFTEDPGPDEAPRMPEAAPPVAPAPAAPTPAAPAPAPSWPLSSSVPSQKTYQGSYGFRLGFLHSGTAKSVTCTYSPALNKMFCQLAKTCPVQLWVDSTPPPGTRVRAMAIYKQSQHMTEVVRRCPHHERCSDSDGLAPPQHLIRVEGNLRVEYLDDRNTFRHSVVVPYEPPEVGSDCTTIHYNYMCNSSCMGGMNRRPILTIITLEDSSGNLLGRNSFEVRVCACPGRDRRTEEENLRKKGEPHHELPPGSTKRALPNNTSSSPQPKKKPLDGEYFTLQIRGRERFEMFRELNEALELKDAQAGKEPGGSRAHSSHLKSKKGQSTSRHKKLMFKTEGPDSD
Procedure, shortened: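 Cells were seeded at 4000/well, rested 5 h at 37C, then dosed with DMSO compound solutions (217-fold dilution) for 16 h. CCF4-AM substrate was loaded for 2 h at room temperature, and the 460/530 nm emission ratio was fitted for gain of signal versus DMSO.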

[3] = TOX21_p53_BLA_p4_viability: Viability Assessment in the Tox21 HCT-116 p53 Agonism Beta-lactamase Assay, Phase 4 (AID 2283597);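 further: hits lower the luminescence signal meaning cytotoxicity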
Procedure, shortened: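 Cytotoxicity was inferred from loss of CellTiter-Glo luminescence. HCT116 cells had been dosed with compounds after 5 h plating, incubated 16 h at 37C and 5% CO2, and exposed to the CCF4-AM substrate for 2 h.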

[4] = molecular target: Cellular tumor antigen p53 (Homo sapiens) (UniProt P04637); assay: TOX21_p53_BLA_p4_ratio: Tox21 HCT-116 p53 Agonism Beta-lactamase Assay, Ratio, Phase 4 (AID 2283601)
Procedure, shortened: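 HCT-116 p53 beta-lactamase reporter cells (4000/well) preincubated 5 h, then compound (217-fold dilution of DMSO stock) for 16 h at 37C. CCF4-AM substrate added 2 h at room temperature; 460/530 nm emission ratio fitted upward versus DMSO.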

[5] = molecular target: Cellular tumor antigen p53 (Homo sapiens) (UniProt P04637); assay: TOX21_p53_BLA_p5_ratio: Tox21 HCT-116 p53 Agonism Beta-lactamase Assay, Ratio, Phase 5 (AID 2283599)
Procedure, shortened: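 HCT-116 p53-bla cells (4000/well) plated 5 h, dosed with compound (217-fold DMSO dilution) for 16 h at 37 C; CCF4-AM substrate 2 h at room temperature. Activity is the 460/530 nm emission ratio (405 nm excitation), fitted in gain-of-signal direction versus DMSO.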

[6] = TOX21_p53_BLA_p5_viability: Viability Assessment in the Tox21 HCT-116 p53 Agonism Beta-lactamase Assay, Phase 5 (AID 2283600)
Procedure, shortened: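 Luciferase-coupled ATP quantitation of cells treated for 16 h (37C, 5% CO2) with test chemicals delivered in DMSO via a 217-fold dilution; 4000 cells/well; reagent incubated 30 min at room temperature before luminescence reading.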

Measured: outcome

CCOc1ccc(NC(=S)Nc2ccc(OCC)cc2)cc1
inactive: [1] | [2] | [3] | [4]

ClCC=CCCl
not listed: [6]
inactive: all other assays above

CN1C(=O)C[C@@H](C(=O)N[C@@H](Cc2cnc[nH]2)C(=O)N2CCC[C@H]2C(N)=O)NC1=O
not listed: [3]
inactive: all other assays above

C=C[Si](OC(=C)C)(OC(=C)C)OC(=C)C
inactive: [1] | [2] | [5] | [6]

Cc1c(I)c(=O)n(-c2ccccc2)n1C
not listed: [3]
inactive: all other assays above

CC[C@H]1OC(=O)[C@H](C)[C@@H](O[C@H]2C[C@@](C)(OC)[C@@H](O)[C@H](C)O2)[C@H](C)[C@@H](O[C@@H]2O[C@H](C)C[C@H](N(C)C)[C@H]2O)[C@](C)(O)C[C@@H](C)[C@@H]2N[C@@H](COCCOC)O[C@@H]([C@H]2C)[C@]1(C)O
not listed: [3]
inactive: all other assays above

O=C(O)c1cc(O)c2c(c1)[C@H]([C@H]1c3cc(C(=O)O)cc(O)c3C(=O)c3c(O[C@@H]4O[C@H](CO)[C@@H](O)[C@H](O)[C@H]4O)cccc31)c1cccc(O[C@@H]3O[C@H](CO)[C@@H](O)[C@H](O)[C@H]3O)c1C2=O
not listed: [3]
inactive: all other assays above

O=C(O)CNC(=O)c1ccccc1I
inactive: [1] | [2] | [5] | [6]

COc1ccc(Br)c(C)c1
inactive: [1] | [2] | [3] | [4]

CC(O)CO (stereo unspecified) (tested in a mixture with another compound)
inactive: [1] | [2] | [3] | [4]

CN[C@H](CC(C)C)C(=O)N[C@H]1C(=O)N[C@@H](CC(N)=O)C(=O)N[C@H]2C(=O)N[C@H]3C(=O)N[C@H](C(=O)N[C@H](C(=O)O)c4cc(O)cc(O)c4-c4cc3ccc4O)[C@H](O)c3ccc(c(Cl)c3)Oc3cc2cc(c3O[C@@H]2O[C@H](CO)[C@@H](O)[C@H](O)[C@H]2O[C@H]2C[C@](C)(N)[C@H](O)[C@H](C)O2)Oc2ccc(cc2Cl)[C@H]1O
not listed: [5]
inactive: all other assays above

Cc1cccc(C)c1NC(=O)C1CCCCN1C (stereo unspecified)
inactive: [1] | [2] | [5] | [6]

O=C(O)COc1ccc2ccccc2c1
not listed: [3]
inactive: all other assays above

O=C(Cc1cccs1)N[C@@H]1C(=O)N2C(C(=O)[O-])=C(C[n+]3ccccc3)CS[C@H]12
not listed: [3]
inactive: all other assays above

CC[N+](CC)(CCNC(=O)C(=O)NCC[N+](CC)(CC)Cc1ccccc1Cl)Cc1ccccc1Cl
inactive: [1] | [2] | [3] | [4]

CN(C)CCCN1c2ccccc2C(C)(C)c2ccccc21
inactive: [1] | [2] | [5]

O=Cc1cccc([N+](=O)[O-])c1
not listed: [6]
inactive: all other assays above

CC[N+](CC)(CC)CCOc1cccc(OCC[N+](CC)(CC)CC)c1OCC[N+](CC)(CC)CC
not listed: [6]
inactive: all other assays above
